# Rows were chosen to be rich in hits. Some 27% of all compounds tested hit in one or more screens of this group.
# CYP2C19 activ – human CYP2C19 activators, primary screen, biochemical, luminescence; activation factor at 5 µM; AID 1025, 2008; Cytochrome P450 2C19 (Homo sapiens), P33261; 96,000 tested, under 10 active; recombinant CYP2C19, luciferin-H EGE luminescence; active compounds read high; 0 = fully inhibited enzyme, 1 = untreated enzyme;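 active = activation factor of at least 2 at 5 µM in the primary screen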;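 note: 0 = wells with 2.5 mM tranylcypromine and 1 = vehicle-only wells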
# Target sequence (P33261 whole entry, looked up): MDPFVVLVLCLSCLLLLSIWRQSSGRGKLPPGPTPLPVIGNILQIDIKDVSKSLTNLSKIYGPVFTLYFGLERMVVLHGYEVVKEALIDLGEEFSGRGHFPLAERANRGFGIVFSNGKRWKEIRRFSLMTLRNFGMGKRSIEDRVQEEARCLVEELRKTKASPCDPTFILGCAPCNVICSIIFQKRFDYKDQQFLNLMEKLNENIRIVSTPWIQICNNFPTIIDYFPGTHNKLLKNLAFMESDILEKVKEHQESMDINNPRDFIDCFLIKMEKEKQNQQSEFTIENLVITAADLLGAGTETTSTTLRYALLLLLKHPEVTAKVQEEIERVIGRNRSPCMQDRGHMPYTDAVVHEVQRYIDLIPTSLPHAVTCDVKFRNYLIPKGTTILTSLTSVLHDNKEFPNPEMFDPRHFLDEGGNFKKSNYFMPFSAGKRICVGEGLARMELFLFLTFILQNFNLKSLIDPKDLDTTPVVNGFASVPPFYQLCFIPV
# Cav3 T inh – Cav3.2 calcium influx blockers – cell-based, Fluo-4 calcium fluorescence, FDSS, MLSMR library, primary screen. Cav3.2-expressing cells; active compounds read low. B-score at 10 µM. 4% of 100,000 active;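 active = single-dose well whose peak fluorescence ratio is a statistical outlier from its plate by either plate-standardised score or position-corrected B-score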
# CYP2C9 inh – blockers of cytochrome P450 2C9 activity – biochemical, luminescence, ADME assay, primary screen. P11712. CYP2C9 Supersomes, luciferin-H conversion. inhibition, % at 5 µM. 20% of 96,000 active;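 active = blocking of liver enzyme CYP2C9 beyond about 50% at 5 µM, limit read from the data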
# CYP2C19 inh – blockers of cytochrome P450 2C19 activity – biochemical, luminescence, ADME assay, primary screen; P33261; CYP2C19 Supersomes, luciferin-H EGE luminescence, 30 min; inhibition, % at 5 µM; 21% of 96,000 active;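 active = CYP2C19 inhibition above a set limit at 5 µM in the primary screen, cut at about 50% in these data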;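 note: plate controls were negative control wells for no effect and 2.5 mM tranylcypromine positive control for full effect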
# CYP2C9 activ – human CYP2C9 activators, primary screen, biochemical, luminescence | activation factor at 5 µM | Cytochrome P450 2C9 (Homo sapiens), P11712 | 1.4% of 96,000 active | recombinant CYP2C9, luciferin-H conversion; active compounds read high; factor 1 = untreated enzyme, 0 = blocked;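 active = activation factor of 2 or more for CYP2C9 at a 5 µM dose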;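 note: 0 = sulfaphenazole-blocked wells and 1 = vehicle-only wells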
# An asterisk follows results filed as active; x = no result shown.
SMILES,CYP2C19 activ,Cav3 T inh,CYP2C9 inh,CYP2C19 inh,CYP2C9 activ
Cc1cccc(OCCCCCn2ccnc2)c1C,0,-1,100*,100*,0
Cc1ccc(-n2c(C)nn(-c3ncc(C(F)(F)F)cc3Cl)c2=O)cc1,1,-0.54,11,4,0.9
CCN(CC)C(=O)CSc1nnc(-c2ccccc2)n1N,1,0.49,5,2,0.9
Cc1nnc(SCC(=O)Nc2ccc(Cl)cn2)[nH]c1=O,x,0.18,x,x,x
CC(C)NS(=O)(=O)c1ccc(OCC(=O)Nc2ccc(F)cc2F)cc1,0.6,-1.8,50*,43,0.5
O=C1CC(c2ccc(S(=O)(=O)NCc3ccncc3)cc2)CN1 (stereo not given),0.1,0.36,54*,85*,0.5
O=C(NCCCCCNC(=O)c1cccnc1)c1cccnc1,1,0.024,14,1,0.9
Cc1ccc(CNC(=O)CSc2nc3ccsc3c(=O)n2NC(=O)c2ccccc2)cc1,1,1.2,64*,4,0.4
CCc1ccccc1NC(=O)CN1C(=O)C2CCCN2c2ncc(Cl)cc21 (stereo not given),0.4,-3.2,54*,55*,0.5
CCOC(=O)Cn1c(=O)c(-c2ccccc2NC)nc2ccccc21,0.9,-1.3,-16,10,1.2
CN(c1ccccc1)S(=O)(=O)c1ccc(NC(=S)Nc2ccccc2)cc1,0.8,-0.14,60*,17,0.4
O=C(O)C(Cc1cc2ccccc2[nH]1)N1C(=O)C2CC=C(Cl)CC2C1=O (stereo not given),x,-0.0048,x,x,x
CCC(=O)N1CCN(c2ccc(Cl)cc2NC(=O)c2ccc(Br)o2)CC1,x,-2.2,x,x,x
CCOC(=O)c1sc2nc(N3CCCC3)c3c(c2c1N)CC(C)(C)OC3,1,0.058,7,4,0.9
O=C(CSc1nnc(-c2ccco2)o1)NC(=O)Cc1ccccc1,0.9,0.77,3,12,1
CC1(C)CC(=O)C2=C(C1)OC(/N=C/N1CCOCC1)=C(C#N)C2c1ccccc1 (stereo not given),0.7,1.2,65*,31,0.3
CCCC(CCC)C(=O)NNc1cc(=O)c2c(=O)n(C)c(=O)n(C)c2[nH]1,1,x,16,-1,0.8
Clc1ccc(-c2cc(COc3ccc4ccccc4c3)no2)cc1,0.8,x,12,22,0.9
Cn1c(Cn2c(=O)sc3ccccc32)nnc1SCC(=O)Nc1ccc(Cl)cc1,x,-1.2,x,x,x
CCOC(=O)C1(S(=O)(=O)c2ccc(Cl)cc2)CCN(Cc2ccc(Cl)cc2)CC1,0.4,-1.2,69*,57*,0.3
Cc1cccc(NC(=O)CSc2nc3ccc(N4C(=O)c5ccccc5C4=O)cc3s2)c1C,0.7,-0.34,70*,30,0.3
COC(=O)c1cnn(-c2nc3c(C)cccc3s2)c1C,1,0.4,-12,-1,1.1
COc1ccccc1N1CCN(CC(O)COc2cccc3ccccc23)CC1 (stereo not given),x,-4.5*,x,x,x
CC1CCN(Cc2nc3c(c(=O)n(C)c(=O)n3C)n2CCCc2ccccc2)CC1,0.9,-1.5,40,7,0.6
Cc1ncc2c(c1OC(=O)c1ccccc1)COC(C)(C)OC2,0,x,78*,100*,0.2
SMILES,CYP2C19 activ,Cav3 T inh,CYP2C9 inh,CYP2C19 inh,CYP2C9 activ
Cc1cc2c(c(=O)n1Cc1ccccn1)C(C(C)C)C(C#N)=C(N)O2 (stereo not given),1,0.94,12,4,0.9
Cc1ccccc1C1CC(c2ccccc2)Nc2ncnn21 (stereo not given),0.6,x,10,36,0.9
CCc1nnc(NC(=O)C(C)Sc2ccccc2)s1 (stereo not given),0.2,0.63,74*,83*,0.3
O=C(Nc1ccccc1C(=O)O)c1ccc(Br)o1,1,x,43,-2,0.6
O=C(CSc1ccc2nnc(-c3ccc(Cl)cc3)n2n1)N1CCc2ccccc21,1.1,x,85*,-13,0.1
O=C(c1ccccc1S(=O)(=O)NCc1ccccc1)N1CCCC1,0.1,0.33,66*,90*,0.3
